Our source for the growth values is PubChem BioAssay (NCI).

About 83,000 compounds went through this panel and 20% of them were active in at least one assay; those are over-represented in the sample as a whole.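 Results are percent growth after 48 hours of single-concentration exposure. 100 means growth as in untreated cells, lower positive values show inhibition; negative values down to -100 show cell death.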 Unmarked numbers belong to inactive results. Active and inactive are the calls of the source. The calls were made as follows: active = growth percent below 10; inactive = the rest.

The test system of the experiment is SF-295 CNS. Kind of experiment: NCI-60 one-dose screen, 48 h (100 = growth as untreated, 0 = no growth, -100 = all killed). The following applies: 10 µM unless noted.
`C=C(C)[C@@H]1CC[C@]2(C(=O)OC)CC[C@]3(C)[C@H](CC[C@@H]4[C@@]5(C)C/C(=C/c6cccc(I)c6)C(=O)C(C)(C)[C@@H]5CC[C@]43C)[C@@H]12`: the growth is 97.6%.

`N#Cc1c(-c2ccc(Cl)cc2)nc(NN=Cc2ccco2)nc1N1CCOCC1`: the growth was 73.8%. Turning to `C=CC(=O)Nc1cccc(Nc2nc(SC)nc(-c3cccc([N+](=O)[O-])c3)c2C#N)c1`, the growth is 49.7%. In the case of `COc1ccc(/C=C/C(=O)c2ccc(O)c(CN3CCN(c4cc5c(cc4F)c(=O)c(C(=O)O)cn5C4CC4)CC3)c2)cc1`, the growth was 13.1%. `COc1cc2nc(N3CCCC3)nc(Nc3ccccc3)c2cc1OC`: the growth was -63.2% (active). `COc1cccc(-c2nc3sccn3c2-c2ccnc(NCCNS(=O)(=O)c3ccccc3)c2)c1`: the growth was 10.8%. With `COc1cc(/C=C/C(=O)c2c(C)oc3nc[nH]c(=O)c23)cc(OC)c1OC` the figure was 104%; with `C=C(C)[C@@H]1CC[C@]2(C(=O)OC)CC[C@]3(C)[C@H](CC[C@@H]4[C@@]5(C)C/C(=C/c6ccc(OC)cc6)C(=O)C(C)(C)[C@@H]5CC[C@]43C)[C@@H]12`, 99.9%. For the molecule `O=S(=O)(Nc1ccc(I)cc1F)c1ccc(-c2cnc(C3CC3)o2)cc1`, the growth is 28.6%. Turning to `COc1cc2nc(N3CCCC3)nc(NCCc3ccccc3)c2cc1OC`, the growth was 80%. Regarding `COc1ccc(Nc2nc(SC)nc(-c3cccc([N+](=O)[O-])c3)c2C#N)cc1`, the growth is 69.3%. Regarding `COc1cc(CNc2oc(-c3ccccc3)c(-c3ccccc3)c2C#N)cc(CN2CCN(C)CC2)c1O`, the growth was 51.7%.
